Measurements taken from PubChem BioAssay (NCI).
About 83,000 compounds went through this panel and 20% of them were active in at least one assay; those are over-represented in the sample as a whole.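 Growth was measured after 48 h exposure to one concentration of compound in 96-well plates. Values under 10 count as active.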 Unmarked numbers belong to inactive results. Active and inactive are the calls of the source.

Tests used:
Assay in all cases: NCI-60 one-dose screen, 48 h (100 = growth as untreated, 0 = no growth, -100 = all killed)
Conditions in all cases: 10 µM
T-47D breast = test system: T-47D breast
BT-549 breast = test system: BT-549 breast
MDA-MB-435 melanoma = test system: MDA-MB-435 melanoma
SW-620 colon = test system: SW-620 colon
MCF7 breast = test system: MCF7 breast
HCC-2998 colon = test system: HCC-2998 colon
KM12 colon = test system: KM12 colon
HCT-116 colon = test system: HCT-116 colon

Structure (SMILES) | growth (T-47D breast) | growth (BT-549 breast) | growth (MDA-MB-435 melanoma) | growth (SW-620 colon) | growth (MCF7 breast) | growth (HCC-2998 colon) | growth (KM12 colon) | growth (HCT-116 colon)
COc1cc(/C=C2\CCCC3=C2N=C2SC(C)=CN2C3c2cc(OC)c(OC)c(OC)c2)cc(OC)c1OC (centres undefined) | 33.1% | -14.5% (active) | 1.99% (active) | -0.154% (active) | 16% | -88% (active) |  | 
O=c1c(Br)ccc(Br)cc1Br | -44.1% (active) | 98.4% | -40.1% (active) | -46.5% (active) | -22.6% (active) |  | -47% (active) | 
C(=N\Nc1ncnc2sc3c(c12)CCNC3)/c1cccc2ccccc12 | 103% | 92.5% | 97.7% | 2.91% (active) | 37.8% | 92.6% | 82.4% | 
C=CCn1c(SCC(=O)Nc2ccc(C(=O)/C=C/c3cc(OC)c(OC)c(OC)c3)cc2)nnc1-c1cc(-c2ccc(Cl)cc2)nc2ccccc12 | 78.4% | 75% | 92.9% | 90.7% | 38.6% | 103% | 85.8% | 
COc1ccc(C(=O)CSc2nc(-c3cc(OC)ccc3OC)cc(-c3ccc(OC)cc3)c2C#N)cc1 | 85.7% | 89.9% | 100% | 110% | 101% | 108% | 92.1% | 
C=CCn1c(SCC(=O)Nc2ccc(C(=O)/C=C/c3ccc(OC)cc3)cc2)nnc1-c1ccc(OC)c(OC)c1 | 58.3% | 75.8% | 86.7% | 97.2% | 43.5% | 94.6% | 87.9% | 
COc1ccc(N=Nc2cc(OC)c(OC)c(OC)c2)cc1 | 58.8% | 89.7% | 67.6% | 79.8% | 63.6% | 81.4% | 81.7% | 
COc1cc(-c2nn(-c3cccc(NC(=O)CCN4CCN(c5ccccc5)CC4)c3)cc2-c2ccncc2)ccc1Cl | 17.5% | 12.6% | 16.8% | 24.5% | 12.6% | 28.5% | 13.3% | 
C/C=C/C1=CN2C(=O)c3cc(OC4OC(C)C(NC)C(C)(O)C4O)c(C)c(O)c3N=C[C@@H]2C1 (some centres undefined) | -8.27% (active) | -34.4% (active) | -77% (active) | -14.9% (active) | 0.963% (active) | -56.7% (active) | -60.7% (active) | 
CCOC(=O)c1cc(C(=O)c2cc(OC)c(OC)c(OC)c2)n2ncc3ccccc3c12 | 77.1% | 70.5% | 7.14% (active) | 35.8% | 30.4% | 93.2% | 39.6% | 
COC(=O)c1cc2oc(/C=C3/SC(=S)N(N)C3=O)cc2n1Cc1ccccc1 | 75.6% | 36.5% | 19.2% | -43.3% (active) | 21% | 80.2% | 58.9% | 
O=C(COc1cccc(/C=C2\CSc3ccccc3C2=O)c1)c1ccc(Cl)cc1 | 57.8% | -77.5% (active) | -14.8% (active) | -100% (active) | -89.2% (active) |  | -80.3% (active) | -57.8% (active)
C[C@]12CC[C@@H]3c4ccc(OS(=O)(=O)O)cc4CC[C@H]3[C@@H]1CC[C@@H]2NS(=O)(=O)c1ccc(-c2ccccc2)cc1 | 49.8% | 53.9% | 69.4% | 75.3% | 30.2% | 80.9% | 60.5% | 
CCN(CC)CCN1c2nc3ccccc3cc2Sc2cc3ccccc3nc21 | 73.5% | -92.4% (active) | -25% (active) | -29.7% (active) | -100% (active) | -99% (active) |  | 
O=[N+]([O-])c1ccc(NCSc2ccc(Cl)cc2)cc1 | 92.8% | 71.5% | 109% |  | 95% |  |  | 86.3%
CS(=O)(=O)c1nccc(-c2c(-c3cccc(OCCc4ccccc4)c3)nc3sccn23)n1 | 92.4% | 116% |  | 98.2% | 69.2% | 109% | 104% | 83.9%
COc1cc(CNC(=O)C2CSC3(C)c4ccccc4C(=O)N23)cc(OC)c1OC (centres undefined) | 87.2% | 108% |  | 101% | 93.7% | 95.5% | 106% | 98.1%
COc1cc(-c2ccc(N=Nc3ccc4c(S(=O)(=O)O)ccc(N)c4c3O)c(OC)c2)ccc1N=Nc1ccc2c(S(=O)(=O)O)ccc(N)c2c1O | 105% | 117% |  | 109% | 95.6% | 114% | 114% | 114%
COc1ccc(-c2nn(-c3cccc(Cl)c3)cc2-c2c(C#N)c(N)n(N)c(=O)c2C#N)cc1 | 48.7% | 58% |  | 83% | 47.5% | 93.4% | 62.3% | 45.7%
CS(=O)(=O)c1nccc(-c2c(-c3cccc(OCc4ccc(F)cc4)c3)nc3sccn23)n1 | 71.6% | 41.7% |  | 48.4% | 69.5% | -16.3% (active) | 38.9% | 46.4%
CCCCCCCCCCCC[n+]1c(C)cc(N)c2ccccc21 | -14% (active) | -29.7% (active) | -6.75% (active) |  | -0.77% (active) |  |  | -4.63% (active)
CC(C)c1ccc(C(C)C(=O)N(CC2=C(C(C)c3ccccn3)c3ccccc3C2)C(C)C)cc1 (centres undefined) | 13.3% | 69.6% |  | 31.3% | 19.9% | 37.3% | 37.5% | 11.1%
Cc1cn(-c2cc(F)cc(NC(=O)c3ccc(C)c(Nc4nccc(-c5cccnc5)n4)c3)c2)cn1 | 3.22% (active) | -27.3% (active) |  | 40.5% | 16.8% | 101% | 15.6% | 6.97% (active)
NC(N)=N/N=C(\c1ccccc1)C(O)c1ccccc1 (centres undefined) | 89.9% | 103% | 107% |  | 94.9% | 100% | 105% | 
O=C1C=C(Nc2cccc(Br)c2)c2ccccc2C1=O | 102% | 14.7% |  | 29.7% | 21% | 75.5% | 32.6% | 52%
CCOC(=O)c1cc(C(=O)c2ccc(Cl)cc2)n2ccc(-c3cc[n+](CC(=O)c4ccc(OC)cc4)cc3)cc12 | 83.4% | 82.1% |  | -29.5% (active) | 1.28% (active) | 100% | 64.4% | 5.5% (active)
C#CC(C)(O)[C@@H]1C[C@H](CC(=O)O)C1(C)C (some centres undefined) | 120% | 104% |  | 109% | 94% |  |  | 106%
